From PubChem
HT1080 IDH1KD tx – HT-1080 IDH1 knockdown cell toxicity (counter line); Potency, µM (doses to about 46.1 µM), inactives show at the top dose activity, negative = toxicity, hits mostly cytotoxic; actives 2% (n = 360,000); HT-1080 IDH1 knockdown viability, ATP luminescence, 48 h;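 also: 0% = DMSO wells and -100% = cell-free medium wells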
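Viability of IDH1-knockdown HT-1080 fibrosarcoma cells was assessed by CellTiter-Glo after 48 h at 37 °C with titrated compound; concentration-effect curves were classified by fit quality and response size.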
KB-V1 cytotox – kills drug-selected multidrug resistant KB-V1 cells | KB-V1 MDR cells viability, CellTiter-Glo, 72 h | Potency, µM (series often up to 46.1 µM), usual class: cytotoxic | actives 3.4% (n = 400,000) | AID 1347076; also: % is scaled to controls: 0 for no effect and ±100 for the full control effect; nearly all actives have a fitted effect of over 60% in size
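Potencies derive from concentration-effect curves fitted to normalized luminescence (CellTiter-Glo) of KB-V1 cells treated for 72 h at 37 degrees C in phenol-red-free DMEM containing 10% FBS.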
SW480 rerep – inducers of DNA re-replication in SW480 colon cancer cells. AID 624297. Potency, µM (top dose mostly 46.1 µM), for the others: top-dose re-replication activation, usual class: activators. SW480 DNA re-replication, Hoechst DNA content imaging, 48 h. actives 1.8% (n = 340,000); also: % of control where 0% means no effect; nearly all actives have a fitted effect of over 55% in size
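Per well, 250 cells were exposed to pinned compound for 48 hr. Nuclear DNA was visualised with Hoechst (40 min, 37 C) and total object intensity recorded by fluorescence scanning.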
MCF10A rereplic – induces DNA re-replication in MCF 10a normal breast cells. MCF 10A DNA re-replication, Hoechst nuclear intensity, 48 h. Potency, µM (doses to about 46.1 µM), for inactives: at the highest dose activity, positive = re-replication, usual class: activators. actives 2.9% (n = 350,000). AID 624296; also: % of control where 0% means no effect; nearly all actives have a fitted effect of over 50% in size
HT1080-NT tox – kills 2HG-producing HT-1080-NT fibrosarcoma cells | HT-1080-NT fibrosarcoma viability, CellTiter-Glo ATP luminescence, 48 h | Potency, µM (doses to about 46.1 µM), for the others: at the highest dose activity, negative = less viability, actives largely listed as cytotoxic | actives 1.6% (n = 360,000) | AID 686970;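 also: NT is the 2HG producing partner of a matched IDH1 knockdown line; 0% = DMSO-treated cells and -100% = media-only wells without cells; nearly all actives have a fitted effect of over 55% in size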
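Fibrosarcoma NT cells, 750 per well in 5% FBS RPMI, were exposed to compound for 48 hours. Viability: CellTiter-Glo luminescence.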
KB-3-1 cytotox – KB-3-1 parental cell cytotoxicity. actives 1.4% (n = 400,000). KB-3-1 viability, CellTiter-Glo ATP luminescence, 72 h. AID 1347075. Potency, µM (highest dose often 46.1 µM), actives largely listed as cytotoxic; also: % is scaled to controls: 0 for no effect and ±100 for the full control effect; nearly all actives have a fitted effect of over 60% in size
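Cytotoxicity measured as CellTiter-Glo luminescence after 72 h at 37 C. Compound titrations were pinned onto drug-naive KB-3-1 parental adenocarcinoma cells grown in DMEM with 10% FBS, and normalized data fitted to concentration-response curves.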
* marks the source's active call; other numbers are inactive results; i = inactive; ? = inconclusive; / = no result given; [ ] = dose if it differs, or a comment. A selection: hits, their analogues and other compounds. The true share with any hit is near 8%. Calls follow the shape of the dose curve; as a rule, active = well fitted curve in the direction sought with a large enough effect; inconclusive = small, poorly fitted or top-dose-only effect, or another doubt; inactive = no such curve, though single readings can be large; an effect the other way counts as inactive or inconclusive. Potency is read from the fitted curve at half-maximal effect.

SMILES	HT1080 IDH1KD tx	KB-V1 cytotox	SW480 rerep	MCF10A rereplic	HT1080-NT tox	KB-3-1 cytotox
Cc1ccc(-n2nnnc2SCc2nnc(-c3ccccc3Br)o2)cc1	-7.9%	16.4µM*	23.3%	27.7%	0.0%	i
CSc1cccc(NC(=O)c2cccc(N3CCCS3(=O)=O)c2)c1	/	i	/	/	/	i
CC(C)(C)c1cnnn1-c1ccc(C(=O)CCl)cc1	?	23.1µM*	?	16.4µM*	?	?
Cc1cccc2c(C(O)c3cn(C)c4ccccc34)c[nH]c12 (stereo not drawn)	/	i	/	/	/	i
O=C1C=C(c2ccc3c(c2)OCO3)C[C@@H](c2ccc3c(c2)OCO3)C1	0.5%	i	-8.8%	3.4%	0.4%	i
CNC(=O)NC(=O)CSc1cccc(C(F)(F)F)c1	-20.0%	i	11.0%	20.6µM*	10.1%	i
CCOc1ccc(N2CC(C(=O)Nc3ccc4c(c3)OCO4)CC2=O)cc1 (stereo not drawn)	-5.6%	i	-0.5%	10.5%	-18.7%	i
O=C(c1ccc2c(=O)n(C3CCCC3)c(=S)[nH]c2c1)N1CCCCCC1	-0.1%	7.31µM*	-3.3%	-1.3%	-10.3%	?
CC(C(=O)Nc1ccc(OC(F)(F)F)cc1)N1Cc2ccccc2C1=O (stereo not drawn)	/	i	/	/	/	i
COc1ccc(C(=O)OCC(=O)c2c[nH]c3ccccc23)c(OC)c1	-15.7%	i	-3.5%	17.4%	-5.3%	i
Cc1cccc(NC(=S)/N=C(\N)Nc2nc(C)c3ccc(C)cc3n2)c1	?	i	7.31µM*	?	-26.6%	i
CC[N+](CC)(CC)c1ccc(/C=C/c2ccnc3ccccc23)cc1	/	?	/	/	/	0.581µM*
COc1cccc(NC(=O)Cc2ccccc2)c1	0.6%	i	2.0%	?	-0.4%	i
Cc1cc2nccc(-c3cccnc3)n2n1	18.3%	i	-4.7%	-6.3%	-0.8%	i
O=C1OC(OC(=O)c2cccnc2Nc2cccc(C(F)(F)F)c2)c2ccccc21 (stereo not drawn)	/	/	2.6%	11.8%	/	/
CC1CCC(=NO)C(=NO)C1 (stereo not drawn)	2.6%	i	?	7.3%	4.5%	i
CNC[C@H](Cc1ccccc1)NC[C@@H](Cc1cccc2ccccc12)NCCc1ccc(C)cc1	?	?	?	?	?	7.31µM*
CC(C)CN(Cc1cc(=O)oc2cc(-c3ccccc3)c(O)cc12)CC(C)C	?	i	13.7%	?	25.9µM*	?
Clc1cccc(N/N=C(\Cc2nc3ccccc3[nH]2)c2ccccc2)c1	-23.4%	20.6µM*	?	?	4.1%	?
Cc1cc2c(c(C)c1CCO[C@@H]1O[C@H](CO)[C@@H](O)[C@H](O)[C@H]1O)C(=O)[C@@H](C)[C@@H]2O	7.8%	i	-2.3%	18.4µM*	-0.9%	?
OC[C@H]1O[C@@H](n2cnc3c(NC4CCCC4)nc(Cl)nc32)[C@H](O)[C@@H]1O	7.5%	i	4.3%	-8.8%	-3.8%	i
Cc1ccc2c(c1)C(=O)CC(c1ccccc1)S2 (stereo not drawn)	2.9%	i	3.9%	7.5%	-0.7%	i
COC(=O)[C@@]12C[C@@H](CC(=O)NCc3cccs3)C(=O)N(CCc3ccc(OC)c(OC)c3)C1=CCC(C)(C)C2	-16.0%	?	/	/	-16.4%	i
O=C(COC(=O)c1cccc(Br)c1)NC(=O)NC1CCCC1	?	i	-43.0%	0.461µM*	?	i
Cc1ccccc1OCC(=O)NCC(=O)OCc1ccc2ccccc2c1	/	i	/	/	/	i
COc1cc(O)c(C(CC(=O)N2CCC(C)CC2)c2ccc(OC)c(OC)c2)c(OC)c1 (stereo not drawn)	/	i	/	/	/	i
